# Results as given in PubChem BioAssay (NCATS).
# Results filed as inconclusive are left out. Entries that show only a call come without a potency. The source made the active and inactive calls. Unless noted, the call rests on the fitted dose curve; in most records, active means well fitted curve in the direction sought with a large enough effect; inconclusive means small, poorly fitted or top-dose-only effect, or another doubt; inactive means no such curve, though single readings can be large; an effect the other way counts as inactive or inconclusive. Where a SMILES comes first, the peptide text is derived from it. [ ]: non-standard residue; d: D form. pGlu = O=C1CC[C@@H](C(=O)O)N1; Thz = O=C(O)[C@@H]1CSCN1
# Assays:
# [1] = target: D(1A) dopamine receptor (Homo sapiens) (UniProt P21728); assay: HTS Assay for Allosteric Agonists of the Human D1 Dopamine Receptor: Primary Screen for Antagonists (AID 488983);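 further: calcium flux response to an EC80 dopamine challenge measured with no-wash dye; nearly all actives have a fitted effect of over 65% in size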; further: potency means the concentration at half of the fitted maximal effect
# Method in brief: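 Calcium flux readout, no-wash dye, inducible HEK293 T-REx D1 line (force-coupled). Compound added after 10 s baseline, 180 s kinetic read; then dopamine at EC80, further 180 s read.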
# [2] = Validation screen for small molecules that induce genotoxicity in human embryonic kidney (HEK293T) cells expressing luciferase-tagged ELG1 (AID 493106)
# Method in brief: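 qHTS format; 2,000 HEK293T ELG1-luc cells/well; 23 nL compound via pin tool; 16 hr, 37 °C/5% CO2; ONE-Glo, 30 min RT; luminescence read.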
# [3] = target: Thyrotropin-releasing hormone receptor (Homo sapiens) (UniProt P34981); assay: qHTS for Small Molecule Agonists and Allosteric Enhancers of Human TRH Receptor: Validation Screen for Agonists (AID 493127;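 active means calcium activation more than 3 SD above the typical response in the agonist read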;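 further: intracellular calcium rise by fluo-8 fluorescence before TRH EC20 addition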); conditions: TRH receptor agonist cell assay; at 2 µM; stronger effect = higher value
# Method in brief: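 Read-out: intracellular calcium release measured kinetically by FDSS (fluo-8, ex 480/em 530 nm), 1 reading/s after a 10-cycle baseline. TRHR cells, 2000/well, cultured 18 h at 33.5C, dye-loaded at room temp. Compound-evoked positive calcium signal flags agonists.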
# [4] = target: ATPase family AAA domain-containing protein 5 (Homo sapiens) (UniProt Q96QE3); assay: Validation screen for small molecules that inhibit ELG1-dependent DNA repair in human embryonic kidney (HEK293T) cells expressing luciferase-tagged ELG1 (AID 493107); further: nearly all actives have a fitted effect of over 70% in size; further: potency means the concentration at half of the fitted maximal effect
# Method in brief: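 ELG1-luciferase HEK293T reporter; 5-fluorouridine + compound/DMSO, 16 hr, 37 °C, 5% CO2; ONE-Glo 30 min RT; luminescence read, qHTS format.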
# [5] = Nrf2 qHTS screen for inhibitors: Validation (AID 493153; active means well fitted inhibition curve with a large enough effect in the main read-out, with a control signal flat, not every such curve was filed as active; further: potency means the concentration at half of the fitted maximal effect); conditions: Potency: luciferase luminescence; viability change: measured here: cytotoxicity max response
# Method in brief: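 Concentration-response test in A549 ARE_Fluc reporter cells (5% FBS OPTI-MEM), compound exposure 18-24 h at 37°C, 5% CO2. Cell viability measured first by CellTiter-Fluor fluorescence; ARE-driven luciferase luminescence then measured as Nrf2 activity.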
# [6] = qHTS for Inhibitors of Cell Surface uPA Generation: Validation Assay (AID 493164);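 further: RAW 264.7 macrophage cells exposed to compound for 18 h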
# Method in brief: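 Compounds are titrated over seven points (2.45 nM–38.3 uM final) onto pre-plated RAW 264.7 cells and incubated for 18 h. Retained intracellular ATP, measured with ATP-Lite, indicates blocked lethal factor entry.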
# [7] = target: Galactokinase (Homo sapiens) (UniProt P51570); assay: qHTS Validation Assay for Inhibitors of Human Galactokinase (GALK) (AID 493189); further: potency means the concentration at half of the fitted maximal effect
# Method in brief: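 5 nM GALK / 100 uM galactose / 35 uM ATP, 20 mM HEPES pH8.0, 5 mM MgCl2, 60 mM NaCl, 1 mM DTT, 0.01% BSA (final). RT 1 h; Kinase-Glo Plus luminescence.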
# [8] = target: ATP-dependent 6-phosphofructokinase (Trypanosoma brucei brucei) (UniProt O15648); assay: qHTS Assay to Find Inhibitors of T. brucei phosphofructokinase: hit validation (AID 492961);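 further: luminescence reports ADP formed as PFK phosphorylates fructose-6-phosphate with ATP; series mostly up to about 51 µM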
# Method in brief: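 Percent activity derived from corrected luminescence, normalized between 0x and 1x enzyme controls, then fitted to concentration-response curves. Conditions: 1.25 nM PFK, 0.1 mM ATP, 0.5 mM F6P, 45 min RT.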
# [9] = target: D(1A) dopamine receptor (Homo sapiens) (UniProt P21728); assay: HTS Assay for Allosteric Agonists of the Human D1 Dopamine Receptor: Primary Screen for Potentiators (AID 488982)
# Method in brief: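 Tetracycline-induced HEK293 T-REx cells force-coupled to calcium signalling were incubated overnight at 30 C and dye-loaded at room temperature. Calcium flux over 180 s after compound addition flagged agonists; a further 180 s read after EC20 dopamine flagged potentiators.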
# [10] = target: Tyrosyl-DNA phosphodiesterase 1 (Homo sapiens) (UniProt Q9NUW8); assay: Confirmation Assay for Inhibitors of Tyrosyl-DNA Phosphodiesterase (TDP1) (AID 489007); conditions: recombinant human TDP1 enzymatic activity, dose-response; further: potency means the concentration at half of the fitted maximal effect; nearly all actives have a fitted effect of over 40% in size
# Method in brief: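 AlphaScreen read-out: streptavidin donor and anti-FITC acceptor beads (10 ug/ml) bind intact substrate, so Tdp1 removal of tyrosine-FITC lowers signal. Enzyme 1 nM, substrate 15 nM, 5 min reaction at room temperature after 15 min compound preincubation.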
# ATP-dependent 6-phosphofructokinase (Trypanosoma brucei brucei), sequence (O15648 whole entry, looked up): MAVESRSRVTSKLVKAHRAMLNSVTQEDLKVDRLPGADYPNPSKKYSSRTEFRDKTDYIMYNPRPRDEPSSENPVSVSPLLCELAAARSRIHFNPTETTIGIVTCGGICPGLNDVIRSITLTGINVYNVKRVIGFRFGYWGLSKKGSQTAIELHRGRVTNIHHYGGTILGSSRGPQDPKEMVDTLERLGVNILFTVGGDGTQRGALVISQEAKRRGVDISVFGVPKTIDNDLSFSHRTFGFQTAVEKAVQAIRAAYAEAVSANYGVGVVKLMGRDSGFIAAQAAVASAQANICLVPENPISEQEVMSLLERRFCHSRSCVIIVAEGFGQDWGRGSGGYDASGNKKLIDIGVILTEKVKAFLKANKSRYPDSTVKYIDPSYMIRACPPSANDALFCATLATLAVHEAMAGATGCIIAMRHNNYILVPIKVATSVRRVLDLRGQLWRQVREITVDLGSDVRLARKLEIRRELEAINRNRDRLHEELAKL
# D(1A) dopamine receptor (Homo sapiens), sequence (P21728 whole entry, looked up): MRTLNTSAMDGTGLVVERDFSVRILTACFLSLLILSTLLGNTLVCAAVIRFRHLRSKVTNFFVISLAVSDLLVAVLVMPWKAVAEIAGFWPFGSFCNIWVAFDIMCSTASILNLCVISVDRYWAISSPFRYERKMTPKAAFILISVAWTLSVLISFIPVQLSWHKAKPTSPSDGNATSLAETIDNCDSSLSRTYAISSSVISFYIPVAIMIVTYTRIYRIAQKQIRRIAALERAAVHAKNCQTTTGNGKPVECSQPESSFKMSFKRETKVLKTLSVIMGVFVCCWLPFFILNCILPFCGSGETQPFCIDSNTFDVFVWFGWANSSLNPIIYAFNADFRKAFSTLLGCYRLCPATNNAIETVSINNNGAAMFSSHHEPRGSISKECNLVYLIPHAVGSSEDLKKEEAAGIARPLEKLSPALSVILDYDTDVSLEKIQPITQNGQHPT
# Galactokinase (Homo sapiens), sequence (P51570 whole entry, looked up): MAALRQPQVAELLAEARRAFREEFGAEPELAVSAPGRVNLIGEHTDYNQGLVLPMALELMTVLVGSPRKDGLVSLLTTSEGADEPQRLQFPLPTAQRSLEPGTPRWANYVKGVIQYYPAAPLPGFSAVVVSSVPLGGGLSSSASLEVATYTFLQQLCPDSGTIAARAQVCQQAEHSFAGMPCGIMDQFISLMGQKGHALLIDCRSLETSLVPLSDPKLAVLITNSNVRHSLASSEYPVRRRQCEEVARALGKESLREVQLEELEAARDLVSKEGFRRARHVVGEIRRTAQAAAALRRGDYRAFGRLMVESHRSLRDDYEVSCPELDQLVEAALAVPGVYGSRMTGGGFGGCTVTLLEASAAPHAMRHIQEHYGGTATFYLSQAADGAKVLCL
# ATPase family AAA domain-containing protein 5 (Homo sapiens), sequence (Q96QE3 whole entry, looked up, the tested form may be a part): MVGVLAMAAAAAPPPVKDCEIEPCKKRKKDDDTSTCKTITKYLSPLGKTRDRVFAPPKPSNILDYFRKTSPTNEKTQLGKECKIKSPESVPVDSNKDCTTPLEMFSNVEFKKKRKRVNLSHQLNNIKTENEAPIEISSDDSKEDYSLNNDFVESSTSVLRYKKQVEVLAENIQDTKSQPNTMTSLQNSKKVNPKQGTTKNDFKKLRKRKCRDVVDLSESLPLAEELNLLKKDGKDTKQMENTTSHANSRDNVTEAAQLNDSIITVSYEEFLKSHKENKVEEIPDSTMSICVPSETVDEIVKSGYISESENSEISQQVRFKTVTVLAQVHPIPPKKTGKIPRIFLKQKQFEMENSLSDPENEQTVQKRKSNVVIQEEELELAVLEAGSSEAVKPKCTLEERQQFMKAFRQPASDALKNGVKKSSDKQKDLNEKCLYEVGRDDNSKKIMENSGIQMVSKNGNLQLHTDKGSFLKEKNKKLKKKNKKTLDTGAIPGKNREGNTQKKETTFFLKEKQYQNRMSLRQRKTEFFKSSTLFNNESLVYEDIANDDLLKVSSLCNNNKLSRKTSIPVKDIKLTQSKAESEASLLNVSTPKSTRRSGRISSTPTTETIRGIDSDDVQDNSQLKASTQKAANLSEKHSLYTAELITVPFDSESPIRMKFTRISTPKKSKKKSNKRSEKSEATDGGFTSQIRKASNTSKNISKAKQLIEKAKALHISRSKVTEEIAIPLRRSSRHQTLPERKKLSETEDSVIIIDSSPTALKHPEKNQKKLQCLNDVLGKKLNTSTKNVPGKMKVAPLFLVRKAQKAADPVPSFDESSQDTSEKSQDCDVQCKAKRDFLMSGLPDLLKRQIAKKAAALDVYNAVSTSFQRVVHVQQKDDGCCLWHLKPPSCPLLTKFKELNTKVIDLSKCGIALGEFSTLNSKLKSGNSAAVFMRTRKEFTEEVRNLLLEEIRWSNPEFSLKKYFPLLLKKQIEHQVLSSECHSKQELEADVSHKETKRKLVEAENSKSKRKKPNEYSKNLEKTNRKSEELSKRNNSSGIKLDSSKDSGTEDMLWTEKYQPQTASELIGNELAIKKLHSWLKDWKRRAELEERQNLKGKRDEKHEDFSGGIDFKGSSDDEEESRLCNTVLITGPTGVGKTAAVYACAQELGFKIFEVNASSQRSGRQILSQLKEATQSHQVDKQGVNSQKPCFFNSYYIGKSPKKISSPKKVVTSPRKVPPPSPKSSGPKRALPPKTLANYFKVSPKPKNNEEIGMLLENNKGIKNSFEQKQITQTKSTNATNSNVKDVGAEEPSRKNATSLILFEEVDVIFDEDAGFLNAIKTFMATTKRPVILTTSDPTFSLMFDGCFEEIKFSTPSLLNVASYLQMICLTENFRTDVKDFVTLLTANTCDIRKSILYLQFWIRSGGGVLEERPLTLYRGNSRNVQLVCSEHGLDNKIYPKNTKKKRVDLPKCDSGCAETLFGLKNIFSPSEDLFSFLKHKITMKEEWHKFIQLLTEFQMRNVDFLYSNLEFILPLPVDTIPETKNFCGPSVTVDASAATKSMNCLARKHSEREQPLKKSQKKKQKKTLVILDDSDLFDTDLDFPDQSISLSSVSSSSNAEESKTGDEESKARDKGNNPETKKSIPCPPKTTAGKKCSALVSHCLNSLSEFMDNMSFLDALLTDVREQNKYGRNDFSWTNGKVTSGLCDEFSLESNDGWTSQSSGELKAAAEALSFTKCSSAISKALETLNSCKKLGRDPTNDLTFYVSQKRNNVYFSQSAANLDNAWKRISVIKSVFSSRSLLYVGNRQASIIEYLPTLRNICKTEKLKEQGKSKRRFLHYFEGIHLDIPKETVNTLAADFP
# Thyrotropin-releasing hormone receptor (Homo sapiens), sequence (P34981 whole entry, looked up): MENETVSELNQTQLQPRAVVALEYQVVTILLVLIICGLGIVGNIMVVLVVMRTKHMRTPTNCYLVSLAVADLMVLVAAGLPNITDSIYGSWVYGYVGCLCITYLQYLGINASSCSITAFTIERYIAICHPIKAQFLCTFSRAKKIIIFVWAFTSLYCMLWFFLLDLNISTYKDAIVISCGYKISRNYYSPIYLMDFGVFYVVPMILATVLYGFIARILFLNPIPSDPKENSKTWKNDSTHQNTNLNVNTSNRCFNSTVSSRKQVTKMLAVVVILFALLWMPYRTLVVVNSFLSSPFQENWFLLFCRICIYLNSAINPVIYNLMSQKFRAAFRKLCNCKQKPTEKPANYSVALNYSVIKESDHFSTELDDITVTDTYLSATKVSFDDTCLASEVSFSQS
# Tyrosyl-DNA phosphodiesterase 1 (Homo sapiens), sequence (Q9NUW8 whole entry, looked up): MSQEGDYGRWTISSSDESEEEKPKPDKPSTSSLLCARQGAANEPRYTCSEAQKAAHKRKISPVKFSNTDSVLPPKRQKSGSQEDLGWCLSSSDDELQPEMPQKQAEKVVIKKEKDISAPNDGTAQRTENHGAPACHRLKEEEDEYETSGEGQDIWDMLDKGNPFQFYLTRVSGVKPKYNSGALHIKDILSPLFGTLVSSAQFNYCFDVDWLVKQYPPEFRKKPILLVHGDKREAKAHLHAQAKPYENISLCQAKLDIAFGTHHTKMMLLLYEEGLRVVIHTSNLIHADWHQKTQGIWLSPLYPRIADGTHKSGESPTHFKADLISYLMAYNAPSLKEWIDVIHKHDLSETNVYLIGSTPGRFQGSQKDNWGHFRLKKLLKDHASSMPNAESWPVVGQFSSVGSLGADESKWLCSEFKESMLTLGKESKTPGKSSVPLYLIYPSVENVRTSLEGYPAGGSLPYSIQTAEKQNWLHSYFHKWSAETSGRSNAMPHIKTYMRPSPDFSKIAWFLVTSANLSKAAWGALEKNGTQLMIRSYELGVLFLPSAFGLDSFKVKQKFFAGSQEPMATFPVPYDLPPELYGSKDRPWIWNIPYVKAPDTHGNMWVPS
structure (smiles),measurement,setting,value
CC(C)NCC(O)COc1cccc2ccccc12 (stereo unspecified),Potency,[1],inactive
same,Potency,[2],inactive
same,activation,[3],2.25% (inactive)
CSc1ccccc1N1CCN(CCCCCC(=O)NC2CCCc3ccccc32)CC1 (stereo unspecified),Potency,[1],2 µM (active)
same,Potency,[2],inactive
CN(C)c1nc2c(Br)c(Br)c(Br)c(Br)c2[nH]1,Potency,[1],inactive
same,Potency,[2],inactive
same,Potency,[4],1.46 µM (active)
same,activation,[3],5.88% (inactive)
same,Potency,[5],16.4 µM (active)
same,viability change,[5],-13.2%
same,outcome,[6],inactive
same,Potency,[7],inactive
O=C(O)/C=C/C(O)c1ccc(Cl)cc1 (stereo unspecified),Potency,[1],inactive
same,outcome,[8],inactive
same,Potency,[2],inactive
same,Potency,[4],inactive
same,activation,[3],0.125% (inactive)
same,outcome,[6],inactive
same,Potency,[7],inactive
C#CCN1C(C)=C(C(=O)OC)C(c2cccc([N+](=O)[O-])c2)C(C(=O)OCC)=C1C (stereo unspecified),Potency,[1],inactive
same,Potency,[2],inactive
same,activation,[3],-10.2% (inactive)
same,Potency,[5],inactive
same,viability change,[5],-0.517%
same,outcome,[6],inactive
same,Potency,[7],inactive
CCCCCCCC/C=C\CCCCCCCC(=O)NCCO,Potency,[9],inactive
same,Potency,[2],inactive
same,activation,[3],1.25% (inactive)
same,Potency,[5],inactive
same,viability change,[5],1.03%
same,outcome,[6],inactive
same,Potency,[7],inactive
NC(CCCP(=O)(O)O)C(=O)O (stereo unspecified),Potency,[1],inactive
same,Potency,[2],inactive
same,activation,[3],0.562% (inactive)
same,Potency,[5],inactive
same,viability change,[5],3.42%
same,outcome,[6],inactive
same,Potency,[7],inactive
N[C@@H](CC(=O)O)C(=O)O,Potency,[1],inactive
same,Potency,[2],inactive
same,Potency,[4],inactive
same,activation,[3],1.19% (inactive)
same,outcome,[6],inactive
same,Potency,[7],inactive
N=C(N)SCCc1ccc(CCSC(=N)N)cc1,Potency,[1],inactive
same,Potency,[2],inactive
same,Potency,[4],inactive
same,Potency,[5],inactive
same,viability change,[5],-6.92%
same,outcome,[6],inactive
same,Potency,[7],inactive
COc1cccc(C(=O)NCCN2CCN(c3ccc(Cl)cc3)CC2)c1,Potency,[1],inactive
same,Potency,[2],inactive
same,activation,[3],0.562% (inactive)
same,Potency,[5],inactive
same,viability change,[5],-10%
same,outcome,[6],inactive
same,Potency,[7],inactive
N#C/C(=C\c1ccc(O)c(O)c1)C(=O)c1ccc(O)c(O)c1,Potency,[1],inactive
same,Potency,[2],inactive
same,Potency,[4],inactive
same,activation,[3],-0.562% (inactive)
same,Potency,[5],inactive
same,viability change,[5],-19.7%
same,Potency,[7],inactive
C[C@@H](NC(=O)/C(C#N)=C/c1ccc(O)c(O)c1)c1ccccc1,Potency,[1],inactive
same,Potency,[2],inactive
same,Potency,[4],inactive
same,activation,[3],0.938% (inactive)
same,outcome,[6],inactive
same,Potency,[7],inactive
O=S(=O)(c1cccc2c(I)cccc12)N1CCCNCC1,Potency,[9],inactive
same,Potency,[2],inactive
same,Potency,[5],inactive
same,viability change,[5],12.3%
same,outcome,[6],inactive
same,Potency,[7],inactive
OC[C@H]1O[C@@H](n2cnc3c(NC4CCCCC4)ncnc32)[C@H](O)[C@@H]1O,Potency,[1],inactive
same,Potency,[2],inactive
same,outcome,[6],inactive
same,Potency,[7],inactive
CC1(C)S[C@@H]2[C@H](NC(=O)[C@H](NC(=O)N3CCN(S(C)(=O)=O)C3=O)c3ccccc3)C(=O)N2[C@H]1C(=O)O,outcome,[8],inactive
c1ccc2sc(SSc3nc4ccccc4s3)nc2c1,outcome,[8],inactive
O=C1CN(/N=C/c2ccc(-c3ccc([N+](=O)[O-])cc3)o2)C(=O)N1,outcome,[8],inactive
CCCCCCOc1ccccc1C(N)=O,outcome,[8],inactive
CC(C(=O)O)c1ccc2c(c1)[nH]c1ccc(Cl)cc12 (stereo unspecified),outcome,[8],inactive
COc1cc2c3cc1Oc1cc(ccc1O)C[C@@H]1c4c(cc(OC)c(O)c4Oc4ccc(cc4)C[C@@H]3N(C)CC2)CC[N+]1(C)C,outcome,[8],inactive
CN=c1nc(-c2ccccc2)n(-c2ccccc2)s1,Potency,[1],11.2 µM (active)
same,outcome,[6],inactive
same,Potency,[7],inactive
Cc1nc2ccccc2n1Cc1ccc(Cl)cc1,outcome,[8],inactive
CNc1ncnc2c1ncn2[C@@H]1O[C@H](CO)[C@@H](O)[C@H]1O,Potency,[1],inactive
same,Potency,[5],inactive
same,viability change,[5],-0.614%
same,outcome,[6],inactive
Cc1cc(O)c2ccccc2c1O,outcome,[8],inactive
CNC(=O)[C@H]1O[C@@H](n2cnc3c(NCc4ccc(N)cc4)ncnc32)[C@H](O)[C@@H]1O,Potency,[1],inactive
same,Potency,[4],inactive
same,Potency,[5],inactive
same,viability change,[5],-2.65%
same,outcome,[6],inactive
CCCC(=O)OC[C@@H](OC(=O)CCC)[C@@H](OC(=O)CCC)[C@H](Cn1c2nc(=O)[nH]c(=O)c-2nc2cc(C)c(C)cc21)OC(=O)CCC,outcome,[8],inactive
CCCCCCCCCCCCCCCCCC(=O)NCC(COP(=O)([O-])OCC[N+](C)(C)C)OCC (stereo unspecified),Potency,[1],12.6 µM (active)
same,activation,[3],2.19% (inactive)
same,outcome,[6],inactive
same,Potency,[7],inactive
Cc1c(Nc2ncccc2C(=O)O)cccc1C(F)(F)F,outcome,[8],inactive
CCCCC#Cc1nc(NC)c2ncn([C@@H]3O[C@H](CO)[C@@H](O)[C@H]3O)c2n1,Potency,[1],inactive
same,Potency,[5],inactive
same,viability change,[5],2.21%
same,outcome,[6],inactive
COC(=O)C1=C(C)NC(C)=C(C(=O)OCC(C)C)C1c1ccccc1[N+](=O)[O-] (stereo unspecified),outcome,[8],inactive
CO/N=C(\C(=O)N[C@@H]1C(=O)N2C(C(=O)O)=C(COC(C)=O)CS[C@H]12)c1csc(N)n1 (stereo in doubt),Potency,[10],7.94 µM (active)
same,Potency,[7],inactive
Cc1ccc(S(=O)(=O)/C=C/C#N)cc1,Potency,[1],12.6 µM (active)
same,Potency,[4],20.6 µM (active)
same,outcome,[6],inactive
CC1(C)C[C@@H]1C(=O)N/C(=C\CCCCSC[C@H](N)C(=O)O)C(=O)O,outcome,[8],inactive
Nc1nc(Nc2ccccc2)nc2c1ncn2[C@@H]1O[C@H](CO)[C@@H](O)[C@H]1O,Potency,[1],inactive
same,Potency,[4],5.8 µM (active)
same,Potency,[5],inactive
same,viability change,[5],-0.505%
same,outcome,[6],inactive
O=C1C(SCCO)=C(SCCO)C(=O)c2ccccc21,Potency,[1],11.2 µM (active)
same,Potency,[2],inactive
same,outcome,[6],inactive
same,Potency,[7],25.1 µM (active)
Brc1c(Br)c(Br)c2n[nH]nc2c1Br,Potency,[1],inactive
same,activation,[3],0.938% (inactive)
same,outcome,[6],inactive
same,Potency,[7],inactive
COc1cc(/C=C/C(=O)N2CCN(CC(=O)N3CCCC3)CC2)cc(OC)c1OC,outcome,[8],inactive
NC(=O)C(c1ccccc1)(c1ccccc1)[C@@H]1CCN(CCc2ccc3c(c2)CCO3)C1,outcome,[8],inactive
O=C(O)Cc1ccc(-c2ccccc2)cc1,outcome,[8],inactive
Nc1c(CC(=O)O)cccc1C(=O)c1ccc(Br)cc1,outcome,[8],inactive
O=C(Nc1ccc(C(=O)O)c(O)c1)c1ccccc1,outcome,[8],inactive
CCCCC[C@H](O)/C=C/[C@@H]1[C@@H](C/C=C\CCCC(=O)O)[C@@H](O)C[C@H]1O,outcome,[8],inactive
C=C(Nc1ccc(OCC)cc1)Nc1ccc(OCC)cc1,outcome,[8],inactive
NS(=O)(=O)C#Cc1ccccc1,Potency,[1],inactive
same,outcome,[6],inactive
CN1CCN(c2cc3c(nn2)Oc2ccccc2N3C)CC1,outcome,[8],inactive
CCCCCCCCCCCCCCCC(=O)OC(C)C,outcome,[8],inactive
C[S+](CC[C@H](N)C(=O)O)C[C@H]1O[C@@H](n2cnc3c(N)ncnc32)[C@H](O)[C@@H]1O (stereo partly specified),outcome,[8],inactive
Cc1ccc(O)c(-n2nc3ccccc3n2)c1,outcome,[8],inactive
O=C(OCc1ccccc1)c1ccccc1,outcome,[8],inactive
O=C(/C=C/c1ccccc1)NCCO,outcome,[8],inactive
c1ccc2sc(SN3CCOCC3)nc2c1,outcome,[8],inactive
O=C1CC[C@@H](C(=O)N2CSC[C@H]2C(=O)O)N1 ([pGlu]-[Thz]-OH),outcome,[8],inactive
